Results as given in PubChem BioAssay (NCI).
The panel holds about 79,000 compounds, 15% with a hit somewhere; the sample as a whole holds those more often. Calls of active or inactive are those of the source. Cut-off read from the data, not from the text of the source: active = growth inhibition above about 70%; inactive = the rest.

How the values were obtained:
[1] = NCI Yeast Anticancer Drug Screen. Data for the rad50 strain (AID 155);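 note: 0% = growth of vehicle-only cultures of the same strain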; details: S. cerevisiae rad50 strain growth inhibition; at 50.0 µM; stronger effect = higher value
In short: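 Relative growth inhibition (compound vs vehicle) was measured in yeast with a defined repair-gene alteration.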

[2] = NCI Yeast Anticancer Drug Screen. Data for the mec2-1 strain (AID 157); details: S. cerevisiae mec2-1 strain, at 50.0 µM, stronger effect = higher value
In short: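 Cells of the genetically defined mec2-1 yeast strain are incubated with test compound. Inhibition of growth is calculated against vehicle-treated controls.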

[3] = NCI Yeast Anticancer Drug Screen. Data for the sgs1 mgt1 strain (AID 161);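 note: 0% = growth of cultures given vehicle only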; details: S. cerevisiae sgs1 mgt1 strain, at 50.0 µM, stronger effect = higher value
In short: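 Read-out: growth inhibition vs vehicle controls. Cells: mutant yeast strain deficient in DNA damage repair.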

[4] = NCI Yeast Anticancer Drug Screen. Data for the cln2 rad14 strain (AID 165);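 note: 0% = growth equal to vehicle treated cultures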; details: S. cerevisiae cln2 rad14 strain, at 50.0 µM, stronger effect = higher value
In short: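 The screen exposed genetically defined yeast (cln2 rad14) to test compounds and scored growth inhibition relative to vehicle-treated controls.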

[5] = NCI Yeast Anticancer Drug Screen. Data for the bub3 strain (AID 167); details: S. cerevisiae bub3 mutant strain, at 50.0 µM, stronger effect = higher value
In short: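 Screening used yeast with an engineered genetic alteration affecting cell cycle control. Compound-exposed cultures were compared with vehicle cultures, and reduced growth was taken as inhibition.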

[6] = NCI Yeast Anticancer Drug Screen. Data for the mlh1 rad18 strain (AID 175); details: S. cerevisiae mlh1 rad18 strain growth inhibition; at 50.0 µM; stronger effect = higher value
In short: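 Compound-treated yeast growth, normalised to vehicle controls. Strain bears defined DNA repair mutations.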

Measured: growth inhibition

Cc1cccc(/C=N/NC(=S)N2CCCCCC2)n1
active: [1] 89.3% | [2] 93.2% | [3] 92.1% | [4] 92.8% | [5] 92.2% | [6] 89%

COc1ccc2c(c1O)-c1c(OC)c(OC)cc3c1[C@H](C2)[N+](C)(C)CC3
inactive: [1] -9% | [2] -12.2% | [3] 11.2% | [4] 1.65% | [5] -1.1% | [6] -53.4%

CCOC(NC(=O)CC)(C(F)(F)F)C(F)(F)F
inactive: [1] 4.3% | [2] -24.6% | [3] -49.9% | [4] -3.4% | [5] 1.85% | [6] -36.9%

O=C(O)c1cc(Cl)cc([N+](=O)[O-])c1
inactive: [1] 41.1% | [2] -3% | [3] 52.5% | [4] 19.3% | [5] 23% | [6] 52.9%

O=C1NC(=O)N(C(F)(F)F)C(F)(F)N1C(F)(F)F
inactive: [1] 1.25% | [2] 4.55% | [3] 3.75% | [4] 30.9% | [5] 5.8% | [6] 23.1%

CC1OC(c2ccccc2)=CC(OCc2ccccc2)[C@H]1OCc1ccccc1 (stereo not given in full)
inactive: [1] -18.9% | [2] -23.6% | [3] -19% | [4] -50.8% | [5] -33% | [6] 2.95%

CCOC(=O)/C(C#N)=C/c1cccc(Cl)c1
inactive: [1] 28.6% | [2] 30% | [3] 38.9% | [4] 13.3% | [5] 13.4% | [6] 44%

O=C(O)c1onc2ccccc12
inactive: [1] -17.9% | [2] -15.1% | [3] -35.2% | [4] -7.7% | [5] -5.15% | [6] -29.8%

CCCCC1(CCS)C(=O)NC(=Nc2ccccc2)NC1=O (stereo not given)
inactive: [1] -0.95% | [2] -3.95% | [3] 11.8% | [4] -37.3% | [5] 22.7% | [6] -11.8%

CC(O)C1OC(=O)C(O)C1O (stereo not given)
inactive: [1] -0.75% | [2] 4.95% | [3] -14.8% | [4] -5.9% | [5] 5.95% | [6] -6.05%

CC(NC(=O)OC(C)(C)C)C(=O)NC(Cc1ccccc1)C(=O)NCC(=O)ON=C1CCCC1 (stereo not given)
inactive: [1] 37.1% | [2] 4.1% | [3] 32.6% | [4] 7.3% | [5] 1.9% | [6] 23.6%

COC(=O)/C=C/c1ccc(OP(=O)(O)O)c(OC)c1
inactive: [1] -22.1% | [2] -8.9% | [3] -30.6% | [4] -20.6% | [5] -56.7% | [6] -15.4%

CCOC(=O)C1=C(C)NC(=O)NC1c1ccc(OC)cc1OC (stereo not given)
inactive: [1] -2.15% | [2] -25.6% | [3] -11.7% | [4] 18.6% | [5] -18% | [6] -6.5%

NC1=NC(c2ccc(Cl)cc2)N(c2ccc(S(N)(=O)=O)cc2)C(N)=N1 (stereo not given)
inactive: [1] 9.05% | [2] -4.35% | [3] -24.5% | [4] -21.9% | [5] -11.3% | [6] 21.6%

COc1ccc(C2(C)OC(=O)c3ccccc32)c2ccccc12 (stereo not given)
inactive: [2] 49.9% | [3] 46.3% | [4] 39.2% | [6] 65.7%
active: [1] 71% | [5] 73.2%

C(/C=N/NC1=NCCCN1)=N\NC1=NCCCN1
inactive: [1] -3.5% | [2] -15.2% | [3] -14.6% | [4] 10.9% | [5] -33.1% | [6] -14.2%

O=C(/C=C/c1ccc(Cl)cc1)c1ccccc1O
inactive: [1] -9.15% | [2] 9.8% | [3] -6.05% | [4] -10.8% | [5] -1.25% | [6] 11.1%

C[C@H](CCC(=O)O)[C@H]1CC[C@H]2[C@@H]3CC[C@@H]4C[C@H](O)CC[C@]4(C)[C@H]3CC[C@]12C
inactive: [1] 40% | [2] 31.4% | [3] 10% | [4] 0.75% | [5] 25.8% | [6] 23.6%

CCCCCCCCCCCCCCCc1c(NC(C)(CC)[P+](=O)O)c(=O)n(C)n1C (stereo not given)
inactive: [1] -41.5% | [2] -32.5% | [3] -7.45% | [4] -29.9% | [5] -12.2% | [6] -18.8%

CN(NC(=O)CCCl)C1=NCCN1
inactive: [1] 5.15% | [2] -4.6% | [3] -3.95% | [4] -11% | [5] 8.1% | [6] 16.7%
